# ChEMBL document CHEMBL1961873, “Compounds: GSK PKIS; Assays: Nanosyn kinase panel” (2012)
# Legend:
# [1] = target: Sphingosine kinase 1 (Homo sapiens) (UniProt Q9NYA1); settings: at 1 µM;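 also: mean SPHK1 inhibition value reported from the GSK PKIS kinase panel screen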
# [2] = target: T1, Sphingosine kinase 2 (Homo sapiens) (UniProt Q9NRA0); settings: at 0.1 µM
# T1 sequence (whole entry): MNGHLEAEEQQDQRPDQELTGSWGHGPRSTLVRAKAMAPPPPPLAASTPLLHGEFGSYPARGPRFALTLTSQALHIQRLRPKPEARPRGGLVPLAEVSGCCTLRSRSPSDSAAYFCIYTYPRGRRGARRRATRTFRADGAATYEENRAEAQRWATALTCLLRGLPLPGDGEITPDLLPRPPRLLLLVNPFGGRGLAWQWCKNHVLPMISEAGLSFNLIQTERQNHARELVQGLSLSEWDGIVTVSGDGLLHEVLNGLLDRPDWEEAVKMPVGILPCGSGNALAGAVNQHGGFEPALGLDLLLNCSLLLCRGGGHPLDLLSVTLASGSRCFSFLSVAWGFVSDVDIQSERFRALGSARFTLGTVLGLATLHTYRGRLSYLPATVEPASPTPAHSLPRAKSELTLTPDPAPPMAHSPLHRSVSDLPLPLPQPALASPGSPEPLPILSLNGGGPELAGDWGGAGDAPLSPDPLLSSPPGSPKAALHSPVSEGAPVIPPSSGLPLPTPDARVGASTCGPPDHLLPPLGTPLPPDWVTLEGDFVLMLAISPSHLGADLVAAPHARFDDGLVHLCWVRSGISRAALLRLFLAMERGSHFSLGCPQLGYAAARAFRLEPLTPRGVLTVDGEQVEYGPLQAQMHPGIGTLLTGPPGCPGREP
# [3] = target: T1, Sphingosine kinase 2 (Homo sapiens); settings: at 1 µM
# [4] = target: Casein kinase II subunit alpha (Homo sapiens) (UniProt P68400); settings: at 0.1 µM
# Casein kinase II subunit alpha (Homo sapiens), sequence (P68400 whole entry, looked up): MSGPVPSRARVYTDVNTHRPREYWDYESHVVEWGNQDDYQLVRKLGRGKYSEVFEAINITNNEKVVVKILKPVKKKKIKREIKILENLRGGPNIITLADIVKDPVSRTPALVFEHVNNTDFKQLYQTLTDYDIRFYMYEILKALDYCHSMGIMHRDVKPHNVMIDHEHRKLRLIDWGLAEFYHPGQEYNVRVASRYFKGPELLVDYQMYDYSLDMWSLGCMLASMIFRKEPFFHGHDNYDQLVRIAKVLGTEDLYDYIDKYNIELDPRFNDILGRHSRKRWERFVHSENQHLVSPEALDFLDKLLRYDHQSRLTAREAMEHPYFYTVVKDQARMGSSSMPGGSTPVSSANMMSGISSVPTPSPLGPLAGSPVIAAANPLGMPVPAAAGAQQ
# [5] = target: Casein kinase II subunit alpha (Homo sapiens) (UniProt P68400); settings: at 1 µM
# [6] = target: T2, Inhibitor of nuclear factor kappa-B kinase subunit alpha (Homo sapiens) (UniProt O15111); settings: at 0.1 µM
# T2 sequence (whole entry): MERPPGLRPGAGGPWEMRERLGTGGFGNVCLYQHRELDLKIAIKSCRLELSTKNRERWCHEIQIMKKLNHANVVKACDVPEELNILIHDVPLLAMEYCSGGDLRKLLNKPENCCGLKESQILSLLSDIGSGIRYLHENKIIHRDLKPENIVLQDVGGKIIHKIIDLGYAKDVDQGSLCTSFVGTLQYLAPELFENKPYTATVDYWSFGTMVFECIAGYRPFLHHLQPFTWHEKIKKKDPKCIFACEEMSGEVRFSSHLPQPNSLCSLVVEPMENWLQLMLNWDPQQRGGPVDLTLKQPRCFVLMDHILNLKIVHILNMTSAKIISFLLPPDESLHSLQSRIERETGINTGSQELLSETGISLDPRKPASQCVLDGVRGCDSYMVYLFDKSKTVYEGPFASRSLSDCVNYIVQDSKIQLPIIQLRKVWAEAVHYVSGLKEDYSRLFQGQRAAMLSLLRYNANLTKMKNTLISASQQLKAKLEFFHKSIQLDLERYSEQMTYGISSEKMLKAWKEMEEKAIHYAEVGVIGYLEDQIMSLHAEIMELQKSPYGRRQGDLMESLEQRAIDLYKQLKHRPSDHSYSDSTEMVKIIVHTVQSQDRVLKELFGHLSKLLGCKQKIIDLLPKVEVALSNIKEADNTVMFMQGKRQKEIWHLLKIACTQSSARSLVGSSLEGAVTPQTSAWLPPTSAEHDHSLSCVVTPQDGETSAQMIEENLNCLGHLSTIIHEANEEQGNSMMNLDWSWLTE
# [7] = target: T2, Inhibitor of nuclear factor kappa-B kinase subunit alpha (Homo sapiens); settings: at 1 µM
# [8] = target: T3, Inhibitor of nuclear factor kappa-B kinase subunit beta (Homo sapiens) (UniProt O14920); settings: at 0.1 µM
# T3 sequence (whole entry): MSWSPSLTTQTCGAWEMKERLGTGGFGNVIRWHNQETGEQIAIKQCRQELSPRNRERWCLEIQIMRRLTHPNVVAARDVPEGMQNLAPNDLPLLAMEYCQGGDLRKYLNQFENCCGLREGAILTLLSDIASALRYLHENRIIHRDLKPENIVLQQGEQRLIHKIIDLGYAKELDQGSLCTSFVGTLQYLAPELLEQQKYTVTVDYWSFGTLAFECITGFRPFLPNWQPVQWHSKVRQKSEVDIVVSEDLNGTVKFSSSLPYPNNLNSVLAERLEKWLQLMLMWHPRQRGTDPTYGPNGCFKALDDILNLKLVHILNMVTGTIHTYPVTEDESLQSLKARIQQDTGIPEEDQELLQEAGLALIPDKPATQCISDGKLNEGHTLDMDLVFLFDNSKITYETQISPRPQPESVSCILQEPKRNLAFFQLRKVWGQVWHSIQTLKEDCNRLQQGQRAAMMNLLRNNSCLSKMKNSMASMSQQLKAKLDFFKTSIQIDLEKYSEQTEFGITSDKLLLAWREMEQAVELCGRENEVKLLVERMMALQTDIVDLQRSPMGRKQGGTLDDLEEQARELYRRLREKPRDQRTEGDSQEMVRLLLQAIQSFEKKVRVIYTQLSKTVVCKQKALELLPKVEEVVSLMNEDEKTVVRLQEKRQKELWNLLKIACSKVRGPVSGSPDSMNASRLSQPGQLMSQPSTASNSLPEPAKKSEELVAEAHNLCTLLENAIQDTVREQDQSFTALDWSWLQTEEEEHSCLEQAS
# [9] = target: T3, Inhibitor of nuclear factor kappa-B kinase subunit beta (Homo sapiens); settings: at 1 µM
# [10] = target: T4, Inhibitor of nuclear factor kappa-B kinase subunit epsilon (Homo sapiens) (UniProt Q14164); settings: at 0.1 µM
# T4 sequence (whole entry): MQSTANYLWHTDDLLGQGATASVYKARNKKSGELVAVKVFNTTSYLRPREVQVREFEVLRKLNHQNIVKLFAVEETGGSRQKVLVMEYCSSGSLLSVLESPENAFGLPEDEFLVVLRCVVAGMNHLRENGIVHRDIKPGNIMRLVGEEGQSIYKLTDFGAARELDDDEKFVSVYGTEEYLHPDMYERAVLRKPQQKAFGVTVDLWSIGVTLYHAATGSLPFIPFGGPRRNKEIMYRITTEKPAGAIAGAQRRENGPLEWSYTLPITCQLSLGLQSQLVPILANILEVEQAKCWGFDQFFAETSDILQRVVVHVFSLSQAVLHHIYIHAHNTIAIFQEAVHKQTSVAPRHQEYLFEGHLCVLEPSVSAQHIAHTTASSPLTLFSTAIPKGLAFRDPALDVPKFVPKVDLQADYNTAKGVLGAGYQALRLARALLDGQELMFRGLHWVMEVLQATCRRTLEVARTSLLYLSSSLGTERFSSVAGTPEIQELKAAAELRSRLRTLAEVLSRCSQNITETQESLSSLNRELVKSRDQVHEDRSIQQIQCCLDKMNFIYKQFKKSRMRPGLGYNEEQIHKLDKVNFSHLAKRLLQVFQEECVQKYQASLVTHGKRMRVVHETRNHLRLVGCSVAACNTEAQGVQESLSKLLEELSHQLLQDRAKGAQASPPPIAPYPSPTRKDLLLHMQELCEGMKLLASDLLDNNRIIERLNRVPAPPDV
# [11] = target: T4, Inhibitor of nuclear factor kappa-B kinase subunit epsilon (Homo sapiens); settings: at 1 µM
# [12] = target: T5, Serine/threonine-protein kinase Nek1 (Homo sapiens) (UniProt Q96PY6); settings: at 0.1 µM
# T5 sequence (whole entry): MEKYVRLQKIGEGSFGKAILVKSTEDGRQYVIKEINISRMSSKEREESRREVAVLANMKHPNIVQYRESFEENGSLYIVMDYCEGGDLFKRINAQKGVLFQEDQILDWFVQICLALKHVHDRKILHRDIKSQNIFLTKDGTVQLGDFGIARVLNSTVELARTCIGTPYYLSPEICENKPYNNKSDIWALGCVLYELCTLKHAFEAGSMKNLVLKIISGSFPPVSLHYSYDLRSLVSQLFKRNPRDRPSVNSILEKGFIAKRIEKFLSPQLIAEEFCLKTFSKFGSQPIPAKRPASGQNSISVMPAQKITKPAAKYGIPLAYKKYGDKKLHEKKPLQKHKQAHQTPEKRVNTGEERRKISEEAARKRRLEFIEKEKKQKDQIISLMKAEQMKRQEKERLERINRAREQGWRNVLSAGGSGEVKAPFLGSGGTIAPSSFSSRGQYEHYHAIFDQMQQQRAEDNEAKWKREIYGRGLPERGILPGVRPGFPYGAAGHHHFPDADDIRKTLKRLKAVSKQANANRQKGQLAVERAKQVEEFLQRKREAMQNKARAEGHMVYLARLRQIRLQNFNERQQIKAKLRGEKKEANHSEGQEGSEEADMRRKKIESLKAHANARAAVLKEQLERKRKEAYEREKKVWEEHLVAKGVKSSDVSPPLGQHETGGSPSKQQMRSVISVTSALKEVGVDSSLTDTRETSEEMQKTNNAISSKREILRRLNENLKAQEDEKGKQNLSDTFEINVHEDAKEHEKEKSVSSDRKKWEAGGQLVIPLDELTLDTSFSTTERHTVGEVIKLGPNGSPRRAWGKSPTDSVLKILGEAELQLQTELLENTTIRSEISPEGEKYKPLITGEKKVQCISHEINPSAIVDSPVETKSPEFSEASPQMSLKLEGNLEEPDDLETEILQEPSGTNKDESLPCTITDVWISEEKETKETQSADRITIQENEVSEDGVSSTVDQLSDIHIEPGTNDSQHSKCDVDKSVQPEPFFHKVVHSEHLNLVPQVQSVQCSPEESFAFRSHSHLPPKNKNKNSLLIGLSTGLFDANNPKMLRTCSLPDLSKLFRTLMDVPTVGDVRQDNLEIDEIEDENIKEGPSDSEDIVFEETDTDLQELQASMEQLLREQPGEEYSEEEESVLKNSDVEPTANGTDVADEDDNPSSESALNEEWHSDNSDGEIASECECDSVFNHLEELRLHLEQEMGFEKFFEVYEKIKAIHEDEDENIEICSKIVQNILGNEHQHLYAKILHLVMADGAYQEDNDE
# [13] = target: T5, Serine/threonine-protein kinase Nek1 (Homo sapiens); settings: at 1 µM
# [14] = target: T6, Serine/threonine-protein kinase Nek2 (Homo sapiens) (UniProt P51955); settings: at 0.1 µM
# T6 sequence (whole entry): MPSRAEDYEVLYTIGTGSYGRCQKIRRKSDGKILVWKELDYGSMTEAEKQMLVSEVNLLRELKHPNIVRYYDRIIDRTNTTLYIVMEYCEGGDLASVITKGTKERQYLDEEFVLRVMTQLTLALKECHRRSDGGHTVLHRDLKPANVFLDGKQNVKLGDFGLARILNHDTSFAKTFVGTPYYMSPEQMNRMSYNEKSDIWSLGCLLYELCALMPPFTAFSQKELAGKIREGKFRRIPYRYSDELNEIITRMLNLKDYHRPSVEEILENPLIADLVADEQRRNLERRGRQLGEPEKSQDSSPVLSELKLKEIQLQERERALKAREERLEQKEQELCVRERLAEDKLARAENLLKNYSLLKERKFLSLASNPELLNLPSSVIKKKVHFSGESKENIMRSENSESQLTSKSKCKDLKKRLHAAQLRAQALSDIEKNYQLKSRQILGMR
# [15] = target: T6, Serine/threonine-protein kinase Nek2 (Homo sapiens); settings: at 1 µM
# [16] = target: Serine/threonine-protein kinase Nek6 (Homo sapiens) (UniProt Q9HC98); settings: at 0.1 µM
# Serine/threonine-protein kinase Nek6 (Homo sapiens), sequence (Q9HC98 whole entry): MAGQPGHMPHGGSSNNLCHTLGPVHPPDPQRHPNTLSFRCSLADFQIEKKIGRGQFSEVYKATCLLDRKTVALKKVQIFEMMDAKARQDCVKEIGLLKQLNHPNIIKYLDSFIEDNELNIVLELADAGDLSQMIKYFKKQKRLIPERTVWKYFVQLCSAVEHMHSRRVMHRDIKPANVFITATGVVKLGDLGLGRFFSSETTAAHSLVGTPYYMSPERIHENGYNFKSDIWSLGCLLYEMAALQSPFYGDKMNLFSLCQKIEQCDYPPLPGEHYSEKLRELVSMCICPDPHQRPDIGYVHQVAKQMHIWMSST
# [17] = target: Serine/threonine-protein kinase Nek6 (Homo sapiens) (UniProt Q9HC98); settings: at 1 µM
# [18] = target: Serine/threonine-protein kinase Nek7 (Homo sapiens) (UniProt Q8TDX7); settings: at 0.1 µM
# Serine/threonine-protein kinase Nek7 (Homo sapiens), sequence (Q8TDX7 whole entry, looked up): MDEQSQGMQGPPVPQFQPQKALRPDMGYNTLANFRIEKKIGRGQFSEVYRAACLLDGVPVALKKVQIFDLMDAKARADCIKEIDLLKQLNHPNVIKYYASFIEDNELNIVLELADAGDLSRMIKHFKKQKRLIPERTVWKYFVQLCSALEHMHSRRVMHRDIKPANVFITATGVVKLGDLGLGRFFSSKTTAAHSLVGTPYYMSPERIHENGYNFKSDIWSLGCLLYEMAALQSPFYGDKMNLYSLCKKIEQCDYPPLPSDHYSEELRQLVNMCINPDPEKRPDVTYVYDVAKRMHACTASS
# [19] = target: Serine/threonine-protein kinase Nek7 (Homo sapiens) (UniProt Q8TDX7); settings: at 1 µM
# [20] = target: T7, Serine/threonine-protein kinase Nek9 (Homo sapiens) (UniProt Q8TD19); settings: at 0.1 µM;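 also: reported value is the mean percent inhibition of NEK9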
# T7 sequence (whole entry): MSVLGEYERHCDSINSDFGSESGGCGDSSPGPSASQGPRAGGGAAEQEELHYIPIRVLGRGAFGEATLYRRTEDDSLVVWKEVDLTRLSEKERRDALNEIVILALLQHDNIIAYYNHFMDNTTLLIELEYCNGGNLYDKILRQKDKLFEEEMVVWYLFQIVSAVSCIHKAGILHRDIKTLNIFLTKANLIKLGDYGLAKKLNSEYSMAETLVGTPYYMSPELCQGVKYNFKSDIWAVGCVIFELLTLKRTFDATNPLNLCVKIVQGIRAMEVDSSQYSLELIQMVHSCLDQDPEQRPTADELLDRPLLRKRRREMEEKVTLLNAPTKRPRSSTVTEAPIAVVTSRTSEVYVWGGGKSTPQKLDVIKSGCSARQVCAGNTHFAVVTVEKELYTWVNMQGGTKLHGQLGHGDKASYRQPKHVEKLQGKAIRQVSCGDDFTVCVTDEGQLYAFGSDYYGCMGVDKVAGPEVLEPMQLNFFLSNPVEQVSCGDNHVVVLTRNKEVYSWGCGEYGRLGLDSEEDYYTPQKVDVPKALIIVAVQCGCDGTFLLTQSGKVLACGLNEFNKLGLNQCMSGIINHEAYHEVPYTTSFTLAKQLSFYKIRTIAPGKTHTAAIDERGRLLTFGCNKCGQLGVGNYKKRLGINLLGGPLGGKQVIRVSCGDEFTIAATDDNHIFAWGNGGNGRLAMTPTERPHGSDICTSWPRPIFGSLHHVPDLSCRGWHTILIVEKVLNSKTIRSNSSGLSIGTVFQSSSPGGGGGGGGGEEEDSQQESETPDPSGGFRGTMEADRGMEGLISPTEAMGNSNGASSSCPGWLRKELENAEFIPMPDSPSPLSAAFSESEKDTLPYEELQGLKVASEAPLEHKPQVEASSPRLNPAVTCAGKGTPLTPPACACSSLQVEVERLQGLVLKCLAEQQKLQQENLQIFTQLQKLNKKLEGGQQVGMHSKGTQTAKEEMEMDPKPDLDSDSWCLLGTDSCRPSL
# Sphingosine kinase 1 (Homo sapiens), sequence (Q9NYA1 whole entry): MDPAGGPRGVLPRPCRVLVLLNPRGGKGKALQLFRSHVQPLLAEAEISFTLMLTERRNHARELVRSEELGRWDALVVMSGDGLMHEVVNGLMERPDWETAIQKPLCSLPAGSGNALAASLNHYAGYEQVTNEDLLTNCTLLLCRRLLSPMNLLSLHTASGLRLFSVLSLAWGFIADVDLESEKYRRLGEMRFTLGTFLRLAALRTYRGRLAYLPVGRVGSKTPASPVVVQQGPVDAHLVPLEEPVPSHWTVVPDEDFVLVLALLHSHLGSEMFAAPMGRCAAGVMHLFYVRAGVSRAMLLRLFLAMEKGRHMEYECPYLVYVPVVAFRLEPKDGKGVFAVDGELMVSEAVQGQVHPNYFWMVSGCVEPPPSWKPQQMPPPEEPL
smiles,measurement,setting,value
O=C1NC(=O)C(c2cccc(Cl)c2)=C1Nc1ccc(Cl)c(C(=O)O)c1,inhibition,[1],2.31%
same,inhibition,[2],-0.06%
same,inhibition,[3],0.61%
same,inhibition,[4],2.24%
same,inhibition,[5],7.88%
same,inhibition,[6],2.51%
same,inhibition,[7],-0.25%
same,inhibition,[8],3.73%
same,inhibition,[9],4.76%
same,inhibition,[10],6.56%
same,inhibition,[11],6.69%
same,inhibition,[12],2.39%
same,inhibition,[13],1.69%
same,inhibition,[14],3.91%
same,inhibition,[15],3.63%
same,inhibition,[16],2.53%
same,inhibition,[17],5.19%
same,inhibition,[18],2.65%
same,inhibition,[19],1.25%
same,inhibition,[20],-5.63%
